Test results published in PubChem BioAssay (EPA / NIEHS).
Activity calls are given as the source filed them. How the source made its calls: active means hit-call score of the fitted dose curve at least 0.9, where 1 is the maximum; inactive means score below 0.9.

Tests used:
[1] = ATG_CRE_CIS: Attagene CIS-FACTORIAL HepG2 Assay for human cAMP Responsive Element (CRE) binding protein 3 (AID 2282926); conditions: HepG2 CRE cis-reporter, Attagene multiplexed mRNA; actives raise or lower the signal
In short: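 Liver-derived HepG2, transfected with a CRE-containing reporter panel, exposed 24 h; transcript levels sized and quantified by capillary electrophoresis of labelled amplicons; signal changes either way referenced to vehicle.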

[2] = target: CCAAT/enhancer-binding protein beta (Homo sapiens) (UniProt P17676); assay: ATG_C_EBP_CIS: Attagene CIS-FACTORIAL HepG2 Assay for human CCAAT/Enhancer Binding Protein (C/EBP) beta (AID 2282927); conditions: HepG2 Attagene cis-factorial transcription factor reporter; actives raise or lower the signal
CCAAT/enhancer-binding protein beta (Homo sapiens), sequence (P17676 whole entry, looked up): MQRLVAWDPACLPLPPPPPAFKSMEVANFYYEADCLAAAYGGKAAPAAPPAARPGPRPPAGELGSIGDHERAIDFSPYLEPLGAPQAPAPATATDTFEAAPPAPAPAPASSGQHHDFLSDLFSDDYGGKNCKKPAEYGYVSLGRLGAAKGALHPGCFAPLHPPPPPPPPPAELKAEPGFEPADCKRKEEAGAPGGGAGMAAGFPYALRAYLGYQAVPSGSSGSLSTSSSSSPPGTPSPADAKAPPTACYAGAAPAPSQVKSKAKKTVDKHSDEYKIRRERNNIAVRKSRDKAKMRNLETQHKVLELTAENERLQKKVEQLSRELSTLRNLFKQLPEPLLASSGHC
In short: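 Endogenous transcription factor activity in human liver HepG2 cells is inferred from induction of a CEBPB-linked reporter mRNA. Exposure lasts 24 h; activity is fitted in both directions relative to DMSO.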

[3] = ATG_CMV_CIS: Attagene CIS-FACTORIAL HepG2 Assay for human CMV (Internal Marker) (AID 2282928); conditions: HepG2 CMV promoter reporter, transcription factor profiling; actives raise or lower the signal;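 further: endpoint acts as a background internal control marker rather than a target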
In short: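 Readout: fluorescent reporter cDNA fragments separated by capillary electrophoresis after RT-PCR and HpaI cut. Cells: HepG2 carrying transfected cis-promoter reporter constructs, dosed 24 h. Endpoint serves as background internal-marker control, fit bidirectionally versus DMSO.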

[4] = ATG_DR4_LXR_CIS: Attagene CIS-FACTORIAL HepG2 Assay for human Liver X Receptor (LXR), DR4 submotif (AID 2282929); conditions: HepG2 Attagene DR4 cis-reporter, mRNA transcription; actives raise or lower the signal
In short: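 DR4 cis-reporter in HepG2, 24 h exposure. Detection: RT-PCR, 6-FAM labelling, CE fragment analysis. Endpoint fitted bidirectionally, DMSO = baseline.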

[5] = target: Aryl hydrocarbon receptor (Homo sapiens) (UniProt P35869); assay: ATG_Ahr_CIS: Attagene CIS-FACTORIAL HepG2 Assay for human Aryl Hydrocarbon Receptor (Ahr) (AID 2282930); conditions: HepG2 AhR cis-factorial reporter transcription; actives raise or lower the signal
Aryl hydrocarbon receptor (Homo sapiens), sequence (P35869 whole entry, looked up): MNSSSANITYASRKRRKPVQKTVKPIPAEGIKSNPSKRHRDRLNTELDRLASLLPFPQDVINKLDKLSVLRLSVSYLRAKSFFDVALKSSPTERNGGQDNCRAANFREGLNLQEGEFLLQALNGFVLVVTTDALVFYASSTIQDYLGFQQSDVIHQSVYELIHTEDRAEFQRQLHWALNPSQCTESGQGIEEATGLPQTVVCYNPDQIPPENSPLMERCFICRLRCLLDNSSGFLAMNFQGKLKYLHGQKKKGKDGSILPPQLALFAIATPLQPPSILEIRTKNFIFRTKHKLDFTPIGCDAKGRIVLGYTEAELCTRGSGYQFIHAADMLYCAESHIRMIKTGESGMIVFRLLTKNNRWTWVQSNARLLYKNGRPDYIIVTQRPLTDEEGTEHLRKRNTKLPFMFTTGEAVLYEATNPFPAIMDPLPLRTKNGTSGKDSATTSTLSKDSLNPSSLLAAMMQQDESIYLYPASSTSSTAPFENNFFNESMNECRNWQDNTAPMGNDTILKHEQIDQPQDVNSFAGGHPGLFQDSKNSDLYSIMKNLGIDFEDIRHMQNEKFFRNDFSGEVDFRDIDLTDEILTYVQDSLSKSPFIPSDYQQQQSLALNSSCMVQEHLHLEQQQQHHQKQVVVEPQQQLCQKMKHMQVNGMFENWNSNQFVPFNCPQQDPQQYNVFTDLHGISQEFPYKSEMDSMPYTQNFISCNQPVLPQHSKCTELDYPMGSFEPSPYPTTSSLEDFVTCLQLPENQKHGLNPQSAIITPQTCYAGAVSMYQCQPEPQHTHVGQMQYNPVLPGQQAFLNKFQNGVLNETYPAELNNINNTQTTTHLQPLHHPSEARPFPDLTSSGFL
In short: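 Transient MRTU transfection of HepG2 → 24 h compound exposure → total RNA, oligo(dT) RT → PCR, 6-FAM extension, HpaI cut → CE fluorescence. DMSO = baseline; bidirectional curve fit.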

[6] = ATG_AP_1_CIS: Attagene CIS-FACTORIAL HepG2 Assay for human Activator Protein 1 (AP-1) (AID 2282931); conditions: HepG2 Attagene cis-factorial AP-1 reporter mRNA; actives raise or lower the signal
In short: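 Cis-regulated reporter units transiently expressed in HepG2 report endogenous transcription-factor activity. Signal: reporter mRNA at 24 h, via RT-PCR and fluorescent capillary electrophoresis. Endpoint derived by bidirectional fitting, DMSO as negative control.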

[7] = ATG_AP_2_CIS: Attagene CIS-FACTORIAL HepG2 Assay for human Activator Protein 2 (AP-2) (AID 2282932); conditions: HepG2 AP-2 cis-reporter, Attagene transcription factor profiling; actives raise or lower the signal
In short: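 Transiently transfected HepG2 cells are exposed to chemical for 24 h. Reporter transcripts are then measured as fluorescence following RT-PCR and capillary separation, and gain- or loss-of-signal is fitted relative to DMSO.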

[8] = ATG_BRE_CIS: Attagene CIS-FACTORIAL HepG2 Assay for human Bone Morphogenetic Protein (BMP) Response Element (BRE) (AID 2282933); conditions: HepG2 BMP response element reporter, Attagene transcription factor profiling; actives raise or lower the signal
In short: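 Transient MRTU transfection of human HepG2 liver cells; 24 h compound treatment; total RNA isolated, reverse-transcribed, PCR-amplified, 6-FAM labelled, HpaI-cut, capillary electrophoresis. DMSO = negative control/baseline, bidirectional fit.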

[9] = target: Transcription factor E2F1 (Homo sapiens) (UniProt Q01094); assay: ATG_E2F_CIS: Attagene CIS-FACTORIAL HepG2 Assay for human E2F Transcription Factor 1 (AID 2282935); conditions: HepG2 Attagene cis-reporter, E2F reporter RNA transcripts; actives raise or lower the signal
Transcription factor E2F1 (Homo sapiens), sequence (Q01094 whole entry, looked up): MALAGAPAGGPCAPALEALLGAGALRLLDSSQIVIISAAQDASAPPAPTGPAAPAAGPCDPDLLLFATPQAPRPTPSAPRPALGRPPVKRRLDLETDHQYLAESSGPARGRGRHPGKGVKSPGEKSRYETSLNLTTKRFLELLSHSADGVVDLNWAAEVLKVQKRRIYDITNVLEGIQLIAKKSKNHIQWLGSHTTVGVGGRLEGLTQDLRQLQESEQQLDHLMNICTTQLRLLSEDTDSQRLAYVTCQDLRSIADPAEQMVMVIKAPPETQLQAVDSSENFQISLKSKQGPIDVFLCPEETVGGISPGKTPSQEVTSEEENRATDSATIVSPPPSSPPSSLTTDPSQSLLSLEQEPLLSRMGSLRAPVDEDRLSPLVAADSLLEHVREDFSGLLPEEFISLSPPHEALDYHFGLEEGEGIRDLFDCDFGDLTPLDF
In short: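 Fluorescent RT-PCR products, digested with HpaI for 2 h at 37 C, are separated by capillary electrophoresis. Source RNA comes from transfected HepG2 cultures treated for 24 h.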

[10] = ATG_E_Box_CIS: Attagene CIS-FACTORIAL HepG2 Assay for human Enhancer Box (E-box) (AID 2282936); conditions: HepG2 E-box cis-reporter transcription, actives raise or lower the signal
In short: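 Fluorescent reporter fragments separated by capillary electrophoresis gave the signal; mRNA came from HepG2 cells transfected with cis-element reporters and treated 24 h. Curves fitted bidirectionally relative to DMSO controls.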

[11] = ATG_M_61_CIS: Attagene CIS-FACTORIAL HepG2 Assay for M61 Transcription Factor (Internal Marker) (AID 2282937); conditions: HepG2 Attagene CIS-FACTORIAL M61 internal marker reporter; actives raise or lower the signal
In short: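 Background-control endpoint: HepG2 cells with cis-regulated reporter constructs, 24 h exposure, reporter mRNA detected via fluorescent primer extension and capillary electrophoresis; values from bidirectional fitting with DMSO baseline.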

[12] = ATG_EGR_CIS: Attagene CIS-FACTORIAL HepG2 Assay for human Early Growth Response 1 (EGR1) (AID 2282938); conditions: HepG2 Attagene CIS-FACTORIAL EGR reporter mRNA; actives raise or lower the signal
In short: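 Endpoint derived by bidirectional fitting versus DMSO vehicle. Method: cis-promoter reporter units transfected into HepG2, 24 h dosing, RNA isolation, RT-PCR with 6-FAM primer extension and HpaI digestion, then capillary electrophoresis fluorescence detection.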

[13] = ATG_M_19_CIS: Attagene CIS-FACTORIAL HepG2 Assay for M19 Transcription Factor (Internal Marker) (AID 2282939); conditions: HepG2 Attagene CIS-FACTORIAL M19 internal marker reporter; actives raise or lower the signal
In short: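 Transfect HepG2 with MRTU reporter library → dose chemical, 24 h → isolate total RNA, reverse-transcribe with oligo(dT) → PCR, 6-FAM label, HpaI cut (2 h, 37 C) → capillary electrophoresis. Bidirectional fit vs DMSO.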

[14] = ATG_ERE_CIS: Attagene CIS-FACTORIAL HepG2 Assay for Estrogen Response Element (ERE) (AID 2282940); conditions: HepG2 ERE cis-reporter, Attagene RNA transcript; actives raise or lower the signal
In short: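 Transient MRTU transfection of human HepG2; cis-element promoters; 24 h dosing; total RNA → RT (oligo dT) → PCR → 6-FAM primer extension → HpaI digest → CE fluorescence. Bidirectional fit, DMSO baseline.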

[15] = ATG_Ets_CIS: Attagene CIS-FACTORIAL HepG2 Assay for human Erythroblast Transformation Specific (ETS) (AID 2282941); conditions: HepG2 ETS cis-reporter transcription, actives raise or lower the signal
In short: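 RT-PCR/capillary electrophoresis fluorescence read-out of reporter mRNA; HepG2 transient multi-reporter transfection; 24 h compound exposure; gain or loss of signal fitted bidirectionally relative to DMSO.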

[16] = target: Hepatocyte nuclear factor 3-beta (Homo sapiens) (UniProt Q9Y261); assay: ATG_FoxA2_CIS: Attagene CIS-FACTORIAL HepG2 Assay for human Forkhead box A2 (FOXA2) (AID 2282942); conditions: HepG2 cis-reporter transcription factor activity, 24 h; actives raise or lower the signal
Hepatocyte nuclear factor 3-beta (Homo sapiens), sequence (Q9Y261 whole entry, looked up): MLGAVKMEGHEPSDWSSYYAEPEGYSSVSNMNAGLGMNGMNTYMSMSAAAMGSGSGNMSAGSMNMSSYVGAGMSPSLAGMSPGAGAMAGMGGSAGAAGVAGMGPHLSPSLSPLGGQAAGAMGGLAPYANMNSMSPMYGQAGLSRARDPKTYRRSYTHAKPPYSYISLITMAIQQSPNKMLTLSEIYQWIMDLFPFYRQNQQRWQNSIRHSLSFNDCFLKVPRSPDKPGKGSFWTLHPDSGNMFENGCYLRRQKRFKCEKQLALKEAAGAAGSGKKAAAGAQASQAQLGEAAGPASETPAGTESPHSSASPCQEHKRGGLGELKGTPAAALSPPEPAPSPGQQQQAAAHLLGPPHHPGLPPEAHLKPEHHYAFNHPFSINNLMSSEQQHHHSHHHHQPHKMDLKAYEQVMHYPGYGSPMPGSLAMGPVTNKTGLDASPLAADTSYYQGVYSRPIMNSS
In short: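 Measured: reporter mRNA induction or loss in HepG2 transiently carrying multiple cis-regulated reporter units, 24 h after dosing. Quantified by RT-PCR plus capillary electrophoresis, normalised to DMSO.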

[17] = ATG_GATA_CIS: Attagene CIS-FACTORIAL HepG2 Assay for human GATA Binding Protein (AID 2282944); conditions: HepG2 GATA cis-element reporter, Attagene multiplex mRNA; actives raise or lower the signal
In short: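 Transient MRTU transfection, HepG2, 24 h compound exposure. Total RNA → oligo(dT) RT → PCR → 6-FAM primer extension → HpaI cut → CE. Bidirectional fit vs DMSO.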

[18] = ATG_FoxO_CIS: Attagene CIS-FACTORIAL HepG2 Assay for human Forkhead box O (FoxO) (AID 2282943); conditions: HepG2 Attagene cis-reporter, FoxO element, mRNA; actives raise or lower the signal
In short: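 HepG2, transient MRTU transfection (cis element, endogenous TFs). Dose 24 h. TriZol RNA → oligo(dT) RT → PCR → 6-FAM primer extension → HpaI cut → CE. Gain/loss vs DMSO.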

[19] = target: Retinoic acid receptor alpha (Homo sapiens) (UniProt P10276); assay: ATG_DR5_RAR_CIS: Attagene CIS-FACTORIAL HepG2 Assay for human Retinoic Acid Receptor Alpha (RARE), DR5 submotif (AID 2282934); conditions: HepG2 Attagene cis-factorial RARE DR5 reporter, mRNA; actives raise or lower the signal
Retinoic acid receptor alpha (Homo sapiens), sequence (P10276 whole entry, looked up): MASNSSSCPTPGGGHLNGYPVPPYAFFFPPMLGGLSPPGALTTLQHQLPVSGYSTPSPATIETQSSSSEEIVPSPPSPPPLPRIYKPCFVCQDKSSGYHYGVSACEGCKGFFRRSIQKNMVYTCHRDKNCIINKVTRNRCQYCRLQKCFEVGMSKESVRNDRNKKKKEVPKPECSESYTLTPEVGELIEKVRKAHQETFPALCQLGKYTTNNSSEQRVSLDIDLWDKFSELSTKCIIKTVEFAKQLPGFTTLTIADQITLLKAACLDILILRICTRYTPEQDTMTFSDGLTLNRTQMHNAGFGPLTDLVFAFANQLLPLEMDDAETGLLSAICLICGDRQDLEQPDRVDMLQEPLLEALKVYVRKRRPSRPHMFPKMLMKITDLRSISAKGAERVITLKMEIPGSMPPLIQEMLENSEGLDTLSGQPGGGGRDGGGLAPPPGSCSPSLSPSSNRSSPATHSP
In short: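 Transient MRTU transfection of HepG2; 24 h compound treatment; TriZol RNA, oligo(dT) RT, PCR, FAM labelling, capillary electrophoresis. Bidirectional fit vs DMSO. Endogenous TF activity at DR5 RARE.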

Measured: AC50

COS(C)(=O)=O
active: [5] 22.1 µM
not listed: [18] | [19]
inactive: all other assays above

Cc1ncc([C@@H](CCCCCCc2ccc3c(n2)NCCC3)CC(=O)O)cn1
active: [6] 0.0172 µM
not listed: [12] | [16] | [18] | [19]
inactive: all other assays above

CC1(C)C(=O)N(Cl)C(=O)N1Cl
not listed: [12] | [16] | [19]
inactive: all other assays above

Cn1c(=O)c2[nH]cnc2n(C)c1=O
not listed: [19]
inactive: all other assays above

CCCCCCOC(=O)CC(CC(=O)OCCCCCC)(OC(=O)CCC)C(=O)OCCCCCC
not listed: [12] | [16]
inactive: all other assays above

CCCCCCCCCC
active: [17] 0.033 µM
not listed: [12] | [16] | [19]
inactive: all other assays above

CCCCCCCCCCCCCCO
active: [2] 74.3 µM | [3] 29.4 µM | [4] 78 µM | [5] 114 µM | [7] 166 µM | [8] 166 µM | [9] 158 µM | [10] 129 µM | [15] 159 µM | [16] 138 µM | [17] 179 µM
inactive: [1] | [6] | [11] | [13] | [14]
